Read-out in test [1]: Decorin, DCN (gene 1634)
The experiment in a line: BSK_MyoF_Decorin: BioMAP Diversity Plus: MyoF Assay for Decorin Biomarker Activity (AID 2284265). Conditions: primary human lung fibroblasts. In short, it runs like this: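 Human lung fibroblast cultures were dosed for 24 h, and decorin was then measured by ELISA. Parallel cultures were stained with sulforhodamine B for total protein as a cytotoxicity check. Gain of signal was fitted relative to DMSO.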

Read-out in test [2]: KRT18 (gene 3875)
The experiment in a line: BSK_BF4T_Keratin818: BioMAP Diversity Plus: BF4T Assay for Keratin 818 Biomarker Activity (AID 2284266). As to conditions: primary human bronchial epithelial cells with fibroblasts. In short, it runs like this: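 Keratin 8/18 levels quantified by ELISA after 24 h chemical treatment of bronchial epithelial cell/dermal fibroblast co-cultures, fitted in positive direction relative to DMSO. Parallel SRB staining tracks overt cytotoxicity.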

Test [3] can be described thus: BSK_MyoF_SRB: Viability Assessment in the BioMAP Diversity Plus: MyoF Assay (AID 2284267).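 Further: total protein by SRB absorbance in parallel cultures as cytotoxicity measure; cells assessed 24 h after compound addition.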 Conditions: primary human lung fibroblasts. In short, it runs like this:
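In this viability endpoint, fibroblasts from human lung are treated for 24 h, TCA-fixed, SRB-stained (0.1%) and read at 560 nm. Gain of signal relative to DMSO defines activity.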

Read-out in test [4]: Matrix Metallopeptidase 1 (MMP1), MMP1 (gene 4312)
The experiment in a line: BSK_MyoF_MMP1: BioMAP Diversity Plus: MyoF Assay for Matrix Metallopeptidase 1 (MMP1) Biomarker Activity (AID 2284268). Conditions: primary human lung fibroblasts. The method, boiled down:
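Human lung fibroblast primary cells; MMP1 measured by ELISA 24 h after dosing, fitted in the positive direction relative to DMSO. Parallel SRB staining (0.1%, after 10% TCA fixation, 560 nm) assesses overt cytotoxicity.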

Read-out in test [5]: TIMP metallopeptidase inhibitor 1 (TIMP1), TIMP1 (gene 7076)
The experiment in a line: BSK_MyoF_TIMP1: BioMAP Diversity Plus: MyoF Assay for TIMP metallopeptidase inhibitor 1 (TIMP1) Biomarker Activity (AID 2284269). As to conditions: primary human lung fibroblasts. The method, boiled down: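 Fibroblasts from human lung are dosed with chemical, cultured 24 h, and assayed for TIMP-1 by ELISA. Increases over the DMSO baseline are scored, with SRB total-protein staining run in parallel for cytotoxicity.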

Read-out in test [6]: Matrix Metallopeptidase 3 (MMP3), MMP3 (gene 4314)
The experiment in a line: BSK_BF4T_MMP3: BioMAP Diversity Plus: BF4T Assay for Matrix Metallopeptidase 3 (MMP3) Biomarker Activity (AID 2284271). Conditions: primary human bronchial epithelial cells with fibroblasts. The method, boiled down: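 MMP-3 level read by ELISA after 24 h chemical exposure of bronchial epithelial cell/dermal fibroblast co-cultures, fitted upward relative to DMSO. Parallel cultures stained with 0.1% SRB after TCA fixation gauge overt cytotoxicity.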

Read-out in test [7]: Tissue plasminogen activator (tPA), PLAT (gene 5327)
The experiment in a line: BSK_BF4T_tPA: BioMAP Diversity Plus: BF4T Assay for Tissue plasminogen activator (tPA) Biomarker Activity (AID 2284272). As to conditions: primary human bronchial epithelial cells with fibroblasts. The method, boiled down: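 tPA level quantified by ELISA at 24 h post-treatment in bronchial epithelial/dermal fibroblast co-cultures, gain of signal scored against DMSO baseline. Parallel cultures stained with 0.1% SRB (560 nm) to flag overt cytotoxicity.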

Test [8] can be described thus: BSK_BF4T_SRB: Viability Assessment in the BioMAP Diversity Plus: BF4T Assay (AID 2284274). As to conditions: primary human bronchial epithelial cells with fibroblasts. In short, it runs like this: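 Cytotoxicity measured as total protein: cells fixed with 10% TCA, stained with 0.1% SRB, read at 560 nm. Bronchial epithelial/dermal fibroblast co-culture, 24 h after dosing, with positive-direction fitting relative to DMSO.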

Read-out in test [9]: urokinase Plasminogen Activator (uPA), PLAU (gene 5328)
The experiment in a line: BSK_BF4T_uPA: BioMAP Diversity Plus: BF4T Assay for urokinase Plasminogen Activator (uPA) Biomarker Activity (AID 2284275). As to conditions: primary human bronchial epithelial cells with fibroblasts. In short, it runs like this: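 uPA levels measured by ELISA at 24 hours in BF4T cultures (bronchial epithelial cells plus dermal fibroblasts) and compared with DMSO; cytotoxicity tracked in parallel cultures by sulforhodamine B staining.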

Read-out in test [10]: Matrix Metallopeptidase 9 (MMP9), MMP9 (gene 4318)
The experiment in a line: BSK_BF4T_MMP9: BioMAP Diversity Plus: BF4T Assay for Matrix Metallopeptidase 9 (MMP9) Biomarker Activity (AID 2284276). As to conditions: primary human bronchial epithelial cells with fibroblasts. In short, it runs like this:
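MMP-9 levels were measured by ELISA after 24 h exposure of bronchial epithelial cell/dermal fibroblast co-cultures, with DMSO as baseline. Parallel cultures were stained with 0.1% SRB after TCA fixation, read at 560 nm, to flag overt cytotoxicity.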

Read-out in test [11]: Interleukin-8 (IL8), CXCL8 (gene 3576)
The experiment in a line: BSK_IMphg_IL8: BioMAP Diversity Plus: IMphg Assay for Interleukin-8 (IL8) Biomarker Activity (AID 2284277). Conditions: primary human endothelial cells with macrophages. In short, it runs like this:
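IL-8 levels were measured by ELISA 24 h after dosing in primary human venular endothelial cell–macrophage cultures, referenced to DMSO; parallel SRB staining monitored overt cytotoxicity.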

Read-out in test [12]: Intercellular Adhesion Molecule 1 (ICAM1), ICAM1 (gene 3383)
The experiment in a line: BSK_BE3C_ICAM1: BioMAP Diversity Plus: BE3C Assay for Intercellular Adhesion Molecule 1 (ICAM1) Biomarker Activity (AID 2284278).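 Further: cell-surface ICAM-1 protein level quantified by ELISA.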 As to conditions: primary human bronchial epithelial cells. In short, it runs like this: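 hu bronchial epithelial primary cells, 24 h cpd exposure, ICAM-1 ELISA; gain-of-signal fit vs DMSO baseline.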

Read-out in test [13]: Interleukin-8 (IL8), CXCL8 (gene 3576)
The experiment in a line: BSK_BE3C_IL8: BioMAP Diversity Plus: BE3C Assay for Interleukin-8 (IL8) Biomarker Activity (AID 2284280). As to conditions: primary human bronchial epithelial cells. The method, boiled down:
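Primary human bronchial epithelial cells (BE3C system) were exposed to test chemical for 24 h, and IL-8 levels were then measured by ELISA. Activity was fitted in the positive (gain-of-signal) direction against a DMSO negative-control baseline.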

Read-out in test [14]: Epidermal growth factor receptor (EGFR), EGFR (gene 1956)
The experiment in a line: BSK_BE3C_EGFR: BioMAP Diversity Plus: BE3C Assay for Epidermal growth factor receptor (EGFR) Biomarker Activity (AID 2284281). As to conditions: primary human bronchial epithelial cells. The method, boiled down:
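Human primary bronchial epithelial cells were exposed to compound for 24 h, and cell-surface EGFR was then quantified by ELISA. Activity was fitted in the positive direction against the DMSO vehicle baseline.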

Read-out in test [15]: KRT18 (gene 3875)
The experiment in a line: BSK_BE3C_Keratin818: BioMAP Diversity Plus: BE3C Assay for Keratin 818 Biomarker Activity (AID 2284282). As to conditions: primary human bronchial epithelial cells. The method, boiled down: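 In this multiplexed primary-cell system, bronchial epithelial cells were dosed and harvested at 24 h. Keratin 8/18 was determined by ELISA and analysed for increases over DMSO controls.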

Read-out in test [16]: Matrix Metallopeptidase 9 (MMP9), MMP9 (gene 4318)
The experiment in a line: BSK_BE3C_MMP9: BioMAP Diversity Plus: BE3C Assay for Matrix Metallopeptidase 9 (MMP9) Biomarker Activity (AID 2284283). As to conditions: primary human bronchial epithelial cells. The method, boiled down: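 Human primary bronchial epithelial cells exposed 24 h to compound. MMP9 quantified by ELISA. SRB total-protein staining of parallel cultures assesses cytotoxicity. Positive-direction fit relative to DMSO.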

Read-out in test [17]: Plasminogen activator inhibitor-1 (PAI1), SERPINE1 (gene 5054)
The experiment in a line: BSK_CASM3C_PAI1: BioMAP Diversity Plus: CASM3C Assay for Plasminogen activator inhibitor-1 (PAI1) Biomarker Activity (AID 2284284). As to conditions: primary human coronary artery smooth muscle cells.

Read-out in test [18]: Matrix Metallopeptidase 1 (MMP1), MMP1 (gene 4312)
The experiment in a line: BSK_BF4T_MMP1: BioMAP Diversity Plus: BF4T Assay for Matrix Metallopeptidase 1 (MMP1) Biomarker Activity (AID 2284270). As to conditions: primary human bronchial epithelial cells with fibroblasts. The method, boiled down: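 MMP-1 quantified by ELISA in primary human bronchial epithelial/dermal fibroblast co-cultures, 24 hours post-dosing, with DMSO as baseline; parallel sulforhodamine B staining (560 nm) tracks overt cytotoxicity.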

Read-out in test [19]: Plasminogen Activator Inhibitor-1 (PAI1), SERPINE1 (gene 5054)
The experiment in a line: BSK_BF4T_PAI1: BioMAP Diversity Plus: BF4T Assay for Plasminogen Activator Inhibitor-1 (PAI1) Biomarker Activity (AID 2284273). As to conditions: primary human bronchial epithelial cells with fibroblasts. In short, it runs like this: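 PAI-1 levels quantified by ELISA 24 h post-dosing in bronchial epithelial cell plus dermal fibroblast cultures. Signal gain referenced to DMSO baseline. Sulforhodamine B total-protein staining of parallel wells checked cytotoxicity.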

Read-out in test [20]: Interferon-inducible T-cell alpha chemoattractant (ITAC), CXCL11 (gene 6373)
The experiment in a line: BSK_BE3C_ITAC: BioMAP Diversity Plus: BE3C Assay for Interferon-inducible T-cell alpha chemoattractant (ITAC) Biomarker Activity (AID 2284279). Conditions: primary human bronchial epithelial cells. In short, it runs like this: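 BE3C cells (human primary bronchial epithelium), 24 h compound exposure, I-TAC by ELISA, DMSO = negative control/baseline, positive fitting direction.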

As a reminder, the AC50 is the concentration giving half of the maximal activity seen.

A structure can be active in one record and inactive in another. Active and inactive are the calls of the source. How the source made its calls: active means hit-call score of the fitted dose curve at least 0.9, where 1 is the maximum; inactive means score below 0.9.

On to `O=C(O)C(F)(F)C(F)(F)C(F)(F)C(F)(F)C(F)(F)C(F)(F)C(F)(F)C(F)(F)C(F)(F)C(F)(F)C(F)(F)C(F)(F)C(F)(F)F`, for which the result in [1], in test [2], in test [3], in [4], in [5] and in test [6] was inactive. For the same compound, the result in test [7], in test [8], in test [9], in [10], in [11] and in test [12] was inactive. Moreover, the result in [13], in [14], in test [15], in test [16] and in test [17] was inactive. For the same compound, the AC50 was 1.68 µM (active) in test [6] and 0.675 µM (active) in test [16].
Turning to `CCCCCCCCC(F)(F)C(F)(F)C(F)(F)C(F)(F)C(F)(F)C(F)(F)F`, the outcome in [1], in [2], in [3], in test [4], in test [5] and in [18] was inactive. Besides, the result in test [6], in test [7], in [19], in test [10], in test [12] and in test [13] was inactive. Also, the result in test [14], in test [15], in test [16] and in [17] was inactive.
As to `OCC(F)(F)C(F)(F)C(F)(F)C(F)(F)C(F)(F)C(F)F`, the result in test [1], in test [2], in test [3], in test [4], in [5] and in test [6] was inactive. The result in test [7], in test [8], in test [9], in test [10], in test [11] and in [12] was inactive. The result in test [13], in [14], in [15], in test [16] and in [17] was inactive.
Take `FC1CC(F)(F)C(F)(F)C1(F)F` (configuration not stated): the result in test [1], in test [2], in test [3], in [4], in test [5] and in test [18] was inactive. Moreover, the result in test [6], in test [7], in [8], in test [10], in test [11] and in [12] was inactive. Moreover, the outcome in test [20], in [13], in test [14], in test [15], in test [16] and in test [17] was inactive.
In the case of `O=S(=O)(OCC(F)F)C(F)(F)F`, the result in test [1], in [2], in [3], in test [4], in test [5] and in test [6] was inactive. Moreover, the outcome in [7], in test [8], in [10], in test [12], in test [13] and in test [14] was inactive. Also, the result in [15], in test [16] and in test [17] was inactive.
Take `OCC(F)(F)C(F)(F)C(F)(F)C(F)(F)C(F)(F)C(F)(F)F`: the outcome in [1], in test [2], in test [3], in test [4], in test [5] and in [6] was inactive. Further, the outcome in test [7], in [10], in [12], in test [13], in test [14] and in test [15] was inactive. Moreover, the result in test [16] and in test [17] was inactive. The AC50 in test [3] was 49.5 µM (active); in test [4], 47.9 µM (active); in [14], 48.7 µM (active).
